From PubChem BioAssay AID493194 (Broad Institute, 2011)
Measured potencies and affinities stand elsewhere. Inconclusive results are not listed. Calls of active or inactive are those of the source.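 Rule for the calls: active = a valid curve of falling signal whose half-effect concentration is at most ten times the top tested dose; inconclusive = flat curve at 30 to 70% inhibition, or poor fit; inactive = signal rise, flat within 30%, or potency beyond limit.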

These molecules were tested against Scavenger receptor class B member 1 (Mus musculus) (UniProt Q61009) (assay: inhibitors of SR-BI mediated HDL lipid uptake, dose response, ldlA[mSR-BI] cells, fluorescence, cherry pick (AID 493194;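 note: CHO cells lacking LDL receptor and overexpressing mouse SR-BI; cellular uptake of fluorescently labeled HDL measured as cell fluorescence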)). Conditions: CHO ldlA[mSR-BI] DiI-HDL uptake fluorescence, 3 h; series mostly up to 35 µM.
Chain of Scavenger receptor class B member 1 (Mus musculus) (Q61009 whole entry, looked up): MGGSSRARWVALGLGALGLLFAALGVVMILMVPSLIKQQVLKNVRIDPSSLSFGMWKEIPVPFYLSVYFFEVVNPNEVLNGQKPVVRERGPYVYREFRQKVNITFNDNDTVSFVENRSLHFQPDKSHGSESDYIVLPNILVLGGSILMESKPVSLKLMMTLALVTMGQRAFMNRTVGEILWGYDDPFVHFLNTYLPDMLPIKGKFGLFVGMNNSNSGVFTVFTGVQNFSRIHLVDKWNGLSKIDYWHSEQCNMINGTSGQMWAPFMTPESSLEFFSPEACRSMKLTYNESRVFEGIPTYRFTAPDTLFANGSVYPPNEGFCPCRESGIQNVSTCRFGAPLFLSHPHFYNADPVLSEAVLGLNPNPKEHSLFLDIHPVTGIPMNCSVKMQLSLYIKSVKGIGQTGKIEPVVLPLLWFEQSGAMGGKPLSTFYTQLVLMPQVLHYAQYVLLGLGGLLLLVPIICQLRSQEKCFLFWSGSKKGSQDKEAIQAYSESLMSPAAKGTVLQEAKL

| Structure (SMILES) | outcome |
| --- | --- |
| O=C(N[C@@H]1C/C=C\C[C@@H](CC(=O)N(CCO)Cc2ccccc2)C(=O)NCCOC1=O)OCC1c2ccccc2-c2ccccc21 | inactive |
| Cc1ccc2nc(-c3ccccc3)cc(C(=O)N3CCN(c4ccccc4O)CC3)c2c1 | inactive |
| COc1ccccc1C(CC(=O)Nc1ccccc1C)c1ccc(OC(C)C)cc1 (configuration not stated) | inactive |
| COc1ccc(-c2nnn(CC(=O)N(CC(=O)NC3CCCC3)c3cccc(C)c3)n2)cc1OC | inactive |
| CC(=O)c1cc(C#N)c(SCc2ccccc2C#N)nc1C | inactive |
| COc1ccc(OC)c(CCNC(=O)c2ccc(NC3=NC4CS(=O)(=O)CC4S3)cc2)c1 (configuration not stated) | inactive |
| CN1CCC2CC1c1cc(-c3ccc(C(F)(F)F)cc3)ccc12 (configuration not stated) | inactive |
| COc1ccc(N2CCN(C(=O)c3cc(=O)[nH]c4ccccc34)CC2)cc1 | inactive |
| CC[C@H](C)[C@H](NC(=O)c1ccc(Cl)cc1)C(=O)OCC(=O)c1ccc2c(c1)NC(=O)CO2 | inactive |
| CCOC(=O)c1[nH]c2c(c1-c1ccccc1)C(=O)CC(c1ccc(Cl)cc1)C2 (configuration not stated) | inactive |
| O=C(NCCn1cc(SCc2ccccc2)c2ccccc21)c1c(F)cccc1F | inactive |
| CCN(C(=O)COC(=O)c1c(C)c(-c2ccccc2)nc2ccccc12)C1CCS(=O)(=O)C1 (configuration not stated) | inactive |
| CS(=O)(=O)N1CCc2cc(-c3csc(NC(=O)Cc4ccccc4)n3)ccc21 | inactive |
| Cc1cc(CN(C)C(=O)C2CCC(=O)N(CCc3cccc(F)c3)C2)on1 (configuration not stated) | inactive |
| COc1ccc(NC(=O)Nc2nnc(-c3ccccc3SCc3ccccc3)s2)cc1 | inactive |
| COc1ccc([C@H]2/C=C\CN(S(=O)(=O)c3ccc4ccccc4c3)[C@@H](C)C(=O)N2Cc2ccc(F)cc2)cc1 | inactive |
| COc1ccc(CCC(=O)Nc2ccc(-c3noc(-c4ccc(OC)c(OC)c4)n3)cc2)cc1 | inactive |
| CCOC(=O)N1CCC(NC(=O)c2ccc3c(c2)N(Cc2ccc(F)cc2)CCS3)CC1 | inactive |
| Cc1ccccc1C(=O)Nc1cc(NC(=O)c2ccccc2C)cc(C(=O)O)c1 | inactive |
| CNc1cnn(-c2ccc(C)cc2)c(=O)c1Sc1ccc(C)cc1 | inactive |
| CC(=O)c1cccc(NC(=O)c2ccc3c(c2)CCN3S(=O)(=O)c2ccccc2)c1 | inactive |
| CC(=O)Nc1ccc(S(=O)(=O)Nc2cc(C)c(-n3nc4ccccc4n3)cc2O)cc1 | inactive |
